KDM5B inhibitor: Primary screen for KDM5B Histone Demethylases FDH-coupled qHTS. Lysine-specific demethylase 5B (Homo sapiens), Q9UGL1. KDM5B demethylase, FDH-coupled NADH fluorescence (FDH is formaldehyde dehydrogenase). Potency, µM (doses to about 57.7 µM), usual class: inhibitors. 2.6% of 220,000 active. AID 1347165, 2019; active = well fitted inhibition curve with a large enough effect; inconclusive = small, poorly fitted or top-dose-only effect; inactive = no such curve, though single readings can be large or run the other way; note: nearly all actives have a fitted effect of over 70% in size
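Compound dilutions met 200 nM (final) KDM5BΔAP for 10 min at room temperature before substrate addition. The substrate mix held 12.5 µM H3K4me3 with cofactors 25 µM α-ketoglutarate and 50 µM Fe²⁺. NADH signal gain over 30 min defined activity.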
IP6K1 inhibitor: Primary qHTS assay for small molecule inhibitors of Inositol hexaphosphate kinase 1 (IP6K1). Inositol hexakisphosphate kinase 1 (Homo sapiens), Q92551. activity change, % (series mostly up to about 58 µM). IP6K1 kinase, ADP-Glo luminescence, 2 h; active compounds read low. 0.81% of 140,000 active. AID 1645851, 2021; in the data active = activity change below about -25%
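ADP-Glo luminescence measures ADP made by human IP6K1 during a 2 h RT reaction with ATP/IP6 (mix at 1.3 mM/130 uM); top library doses 57.5 and 19.1 uM final.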
A number is an active result; – = inactive; ? = inconclusive; · = not tested or not shown. Rows were chosen to be rich in hits. Some 2.7% of all compounds tested hit in one or more screens of this group.

SMILES | KDM5B inhibitor | IP6K1 inhibitor
CCS(=O)(=O)Nc1ccc(C(=O)N2CCN(C(C)=O)CC(O)C2)cc1 (configuration not stated) | – | –
Cc1nc(CN2C(=O)COc3ccc(S(=O)(=O)NC4CCCCCCC4)cc32)no1 | – | ·
Cc1nc2ccc(C(=O)NCc3ccccc3CN(C)C)cc2nc1C | – | ·
COc1ccc(C(=O)Nc2ncc(-c3cccc(N(C)C)c3)c3c2OCC3)cc1 | ? | –
Cc1ccc(-c2cc3c(=O)n(CCNC(=O)c4ccc(F)cc4Cl)ccn3n2)cc1C | 32µM | –
CN1CC2(CCCN(CC3CC3)C2)c2cc(C(=O)NCCc3ccccc3)ccc21 (configuration not stated) | 35.5µM | –
COc1ccc(-c2nn(-c3ccccc3)cc2CN2CCCC(CO)C2)c(F)c1 (configuration not stated) | ? | –
Cc1[nH]c2ccccc2c1C(=O)C(Cl)c1ccccc1 (configuration not stated) | – | ·
CC1(C(=O)Nc2ccc(F)cc2)CN(Cc2ccccc2)Cc2ccc(N3CCOCC3)nc21 (configuration not stated) | 31.6µM | –
O=C1C(N2CCN(S(=O)(=O)c3cc(F)cc(F)c3)CC2)CCN1Cc1ccccn1 (configuration not stated) | – | –
c1ccc(SCc2nnc3sc(-c4ccccn4)nn23)cc1 | – | ·
CCc1ccc(C(=O)NCc2ccc(N3CCCN(C)CC3)nc2)o1 | – | ·
Cc1nnc2ccc(N3CCC(NC(=O)c4ccccc4F)CC3)nn12 | · | –
Cc1cn2nc(C(=O)N3CCC(C)CC3)cc2c(N(C)Cc2ccccc2)n1 | 28µM | –
CCOc1cc(/C=C(\C#N)c2nc3ccccc3[nH]2)ccc1OCc1ccccc1 | – | ·
CN(C(=O)C(=O)Nc1ccc2nc3n(c(=O)c2c1)CCCCC3)c1cccc(C(F)(F)F)c1 | – | –
O=C(NC1CCCCC1)c1cc2n(n1)CC(c1ccc3c(c1)OCO3)OC2 (configuration not stated) | – | –
Cc1ccc(CC(=O)NCc2nnc3cc(-c4nc(C(C)C)no4)ccn23)cc1 | 25µM | –
O=C(NCc1cccs1)c1nc(-c2ccc(F)cc2)c2cnccn12 | 39.8µM | –
CN1CCN(NC(=O)c2ccccc2Br)CC1 | – | ·
CCCn1c(=O)n(CC(=O)N(C)CC(=O)Nc2ccccc2Br)c2ccccc21 | – | ·
C#CCNC(=O)c1nc(-c2cc(Cl)cc(Cl)c2)c2ccccn12 | 10µM | –
COc1ccc(Oc2ncnc3c2oc2ccccc23)cc1 | – | –
CCc1noc(-c2ccn3c(CNC(=O)COc4ccc(F)cc4)nnc3c2)n1 | ? | –
Cn1nc(CC(=O)Nc2ccccc2)c2ccccc2c1=O | – | ·
SMILES | KDM5B inhibitor | IP6K1 inhibitor
N#Cc1cccc(-c2cn3c(n2)N(C(=O)c2ccccc2)CCC3)c1 | 20µM | –
Cc1cc(C(=O)N[C@@H]2CN(c3ccncn3)C[C@H]2CN(C)C)no1 | – | –
O=C(NCCN1CCCCC1)c1ccc(N2CC3CC(C2)[C@H]2CCCC(=O)N2C3)nc1 (some centres not stated) | – | –
Cn1cnc(CN2CCNc3cc(Nc4ccccc4)ncc3C2)c1 | – | –
CCc1ccc(-c2cc(C(F)F)n3nc(C)c(Br)c3n2)cc1 | – | ·
NC(=O)Cn1ccc2cc(OCC3CCN(c4cc(NC5CC5)ncn4)CC3)cnc21 | 39.8µM | –
Cc1nnn2c(C(=O)Nc3ccc(Cl)nc3)cccc12 | ? | –
C=CCN1C(=O)COc2ccc(NC(=O)c3cc(=O)c4cc(Cl)ccc4o3)cc21 | – | ·
CCC(C(=O)Nc1ccc(C(F)(F)F)cc1)n1cnc2ccccc2c1=O (configuration not stated) | – | ·
CC(=O)N(c1cccc(C)c1)c1nc(CSc2nnc(C)n2C2CC2)cs1 | – | ·
C[C@H](NC(=O)[C@@H]1Cc2ccccc2CN1C(=O)OC(C)(C)C)C(=O)Nc1ccc2c(c1)OCCO2 | – | ·
O=C(c1nc(-c2cccc(C(F)(F)F)c2)c2cnccn12)N1CCOCC1 | 10µM | –
Cc1ccc(/C(O)=C2\C(=O)C(=O)NC2c2ccc(Br)cc2)cc1 (configuration not stated) | – | ·
CCCCOc1c(C(=O)c2c(F)cc(C)cc2F)cnc2n[nH]cc12 | · | –
CC(C)NC(=O)N1Cc2ccccc2OC2(CCN(C(=O)c3ccc4[nH]ccc4c3)CC2)C1 | – | –
CN(C)CCNC(=O)c1ccc2c(=O)n3c(nc2c1)CCCCC3 | – | –
O=C(O)c1ccc(Nc2nc(-c3cc4ccccc4oc3=O)cs2)cc1 | – | ·
CC(C)C[C@@H]1N[C@H](C(=O)O)Cc2cn(CC3CCC3)c3cccc1c23 | 32µM | –
CC(C)c1noc([C@@H]2C[C@@H](O)CN2Cc2ccc(N(C)C)cc2)n1 | – | –
COCCNc1ncc(-c2ccc(F)cc2)c2c1OCC2 | 32µM | –
COc1ccc(Nc2ccc3c(n2)CN(Cc2ccccc2)C(=O)CO3)cn1 | – | –
CCCN1CCN(C(=O)c2ccc3c(c2)n(Cc2ccc(F)cc2)c(=O)c2ccnn23)CC1 | 22µM | –
CCc1ccc(C2c3c(-c4ccccc4)n[nH]c3C(=O)N2c2ccc(C(=O)O)cc2)cc1 (configuration not stated) | – | –
O=C(NCCc1ccccc1)N1CC(Oc2ccccc2-c2nc(-c3ccccc3)no2)C1 | 25µM | –
Cc1ccc(C(=O)NCc2nnc3cc(-c4nc(C(C)C)no4)ccn23)cc1 | 10µM | –
SMILES | KDM5B inhibitor | IP6K1 inhibitor
Cc1ccc(S(=O)(=O)N2CCN(C(=O)N(C)C)C2C(C)C)cc1 (configuration not stated) | – | ·
COCCNC(=O)Cn1nc(C)c2sc(-c3ccccc3)nc2c1=O | 28.2µM | –
CCc1cc(CC)n(-c2nc3c(c(=O)n(CCOC)c(=O)n3C)n2C)n1 | – | ·
Cn1c(=O)c2c(ncn2CC(COCc2ccc(F)cc2)OCc2ccc(F)cc2)n(C)c1=O (configuration not stated) | – | ·
O=C(NC1CC1)c1ccc2cc[nH]c2n1 | – | –
CC(C)(C)c1nc(C(=O)N2CCCC2)n2ccncc12 | 100µM | –
CN1CC2(CCN(Cc3ccccn3)CC2)CC1C(=O)N1CCOCC1 (configuration not stated) | 20µM | –
COC(=O)[C@@H]1Cc2c([nH]c3ccccc23)[C@H]2C[C@@H](NCCNC(C)=O)C[C@@H](c3ccccc3)N21 | 8.9µM | –
CC1(C(=O)NC2COC2)CN(Cc2ccccc2)Cc2ccc(Nc3ccccc3)nc21 (configuration not stated) | 35.5µM | –
C#CCNC(=O)c1nc(-c2ccc(Cl)cc2Cl)c2ccccn12 | 89µM | –
O=C(N[C@H]1CO[C@H]2[C@@H]1OC[C@@H]2Nc1nccc(-c2ccc(-c3ccccc3)cc2)n1)c1ccccc1 | ? | –
O=C(c1cccs1)N(Cc1cccs1)C1CC1 | – | ·

Screens from PubChem.
